# Several values for one entry are separate records, joined by “and”; a condition that tells them apart may be missing. Identical values can stand only once. Activity calls are given as the source filed them. How the source made its calls: active means hit-call score of the fitted dose curve at least 0.9, where 1 is the maximum; inactive means score below 0.9.
# Read-out: Collagen I, COL1A1 (gene 1277)
# Test: BSK_MyoF_CollagenI: BioMAP Diversity Plus: MyoF Assay for Collagen I Biomarker Activity (AID 2284238)
# Details: primary human lung fibroblasts
# Description: BSK_MyoF is a cell-based, multiplexed-readout assay that uses lung fibroblasts, […], with measurements taken at 24 hours after chemical dosing in a microplate: 96-well plate.BSK_MyoF_CollagenI is an assay component measured in the BSK_MyoF assay. It measures Collagen I antibody related to regulation of gene expression using ELISA technology.Data from the assay component BSK_MyoF_CollagenI was analyzed at the endpoint, BSK_MyoF_CollagenI, in the positive analysis fitting direction relative to DMSO as the negative control and baseline of activity. Using a type of binding reporter, gain or loss-of-signal activity can be used to understand protein changes. To generalize the intended target to other relatable targets, this assay endpoint is annotated to the 'cell adhesion molecules' intended target family, where the subfamily is 'collagen'.
# The levels of cell surface (or secreted, indicated by the prefix "s") biomarker endpoints were measured by ELISA. Overt cytotoxicity to cells in confluent adherent cultures (all systems other than the BT system) was assessed by measuring total protein levels using sulforhodamine B (SRB) staining in parallel cultures at the time of biomarker measurements, indicated as SRB endpoints. For proliferation assays for adherent cell types, individual cell types are cultured at sub-confluence and relative cell numbers quantified by SRB staining at time points optimized for each system (48 h: 3C and CASM3C systems; 72 h: BT and HDF3CGF systems; 96 h: SAg system). SRB was performed by staining cells with 0.1% SRB after fixation with 10% TCA and reading wells at 560 nm.Viability and proliferation of PBMC (T cells) was quantified by Alamar Blue reduction for the SAg and BT systems. For PBMC viability (referred to as PBMC Cytotoxicity within the assay endpoint names), cells were plated (75,000/well in a 96-well plate) and then chemical samples added for 1 h before addition of activators, SEB and TSST-1 (20 ng/mL final concentration each). Cells were incubated for 90 h. Then, Alamar Blue (20 uL/well) (Invitrogen, Cat DAL1100) was added for 6 h, and the plates were read with a fluorescence microplate reader at 546/580 nm (excitation/emission). For PBMC proliferation, cells were plated and activated as above but incubated for only 16 h prior to addition of Alamar Blue. Plates were read after 6 h.
SMILES,outcome,AC50
O=C(NCc1ncc(C(F)(F)F)cc1Cl)c1c(Cl)cccc1Cl,inactive,
CCCCCCCCCCCCCCCCCC[N+](C)(C)Cc1ccccc1,,1.02 µM (active)
O=C1c2ccc(O)c(O)c2C(=O)c2c(O)ccc(O)c21,inactive,
O=C(O)CCC(F)(F)C(F)(F)C(F)(F)C(F)(F)C(F)(F)C(F)(F)F,inactive,
O=P(O)(O)CCC(F)(F)C(F)(F)C(F)(F)C(F)(F)C(F)(F)C(F)(F)C(F)(F)C(F)(F)F,inactive,
Clc1ccc(Nc2nnc(Cc3ccncc3)c3ccccc23)cc1,inactive,
NC(=NCCCCCCN=C(N)/N=C(\N)Nc1ccc(Cl)cc1)/N=C(\N)Nc1ccc(Cl)cc1,,1.21 µM (active)
C=CC(=C)CC/C=C(\C)CCC=C(C)C,inactive,
CN(C)c1ccc(C(=C2C=CC(=[N+](C)C)C=C2)c2ccccc2)cc1,,0.0082 µM (active)
Cc1ccc(N=Nc2c(O)ccc3ccccc23)c(C)c1,inactive,
CC(C)(C)c1ccc(O)c(O)c1,,27.4 µM (active)
O=C(CC(=O)C(F)(F)C(F)(F)C(F)(F)F)c1cccs1,,17.8 µM (active) and 7.76 µM (active)
OCC(F)(F)C(F)(F)C(F)(F)C(F)(F)C(F)(F)C(F)(F)C(F)(F)C(F)(F)C(F)(F)C(F)(F)C(F)(F)F,inactive,
CC[N+](CC)(CC)Cc1ccccc1,inactive,
COc1cc(OC)nc(NC(=O)NS(=O)(=O)Nc2ccccc2C(=O)N(C)C)n1,inactive,
O=C1OC2(c3ccccc31)c1cc(I)c(O)c(I)c1Oc1c2cc(I)c(O)c1I,,5.89 µM (active)
COc1cccc(O)c1,inactive,
CC1=NN(c2ccccc2)C(=O)C1,inactive,
Oc1cc2ccccc2cc1O,inactive,

SMILES,outcome,AC50
CN(Cc1cnc2nc(N)nc(N)c2n1)c1ccc(C(=O)N[C@@H](CCC(=O)O)C(=O)O)cc1,inactive,
CCCCCc1ccc(O)cc1,,24 µM (active)
O=C(O)CCC(F)(F)C(F)(F)C(F)(F)C(F)(F)C(F)(F)F,inactive,
Cc1ccc(C(=O)c2ccccc2)cc1,inactive,
CCCCC(CC)C(=O)OCCOCCOCCOCCOC(=O)C(CC)CCCC (stereo not drawn),inactive,
O=C(NO)c1ccccc1,inactive,
O=S(=O)(O)C(F)(F)C(F)(F)C(F)(F)C(F)(F)C(F)(F)C(F)(F)C(F)(F)C(F)(F)C(F)(F)C(F)(F)F,inactive,
O=C(O)C(F)(F)OC(F)(F)C(F)(F)OC(F)(F)C(F)(F)OC(F)(F)C(F)(F)C(F)(F)C(F)(F)F,,9.61 µM (active) and 5.9 µM (active)
CCOC(=O)CN[C@@H](C(=O)N1CC[C@H]1C(=O)NCc1ccc(/C(N)=N/O)cc1)C1CCCCC1,inactive,
OCCN1CN(CCO)CN(CCO)C1,inactive,
COC1=CC(=O)C[C@@H](C)[C@]12Oc1c(Cl)c(OC)cc(OC)c1C2=O,,20 µM (active)
Cc1cccc2c1ccc1ccccc12,inactive,
O=P(O)(O)CCC(F)(F)C(F)(F)C(F)(F)C(F)(F)C(F)(F)C(F)(F)F,inactive,
C=CC(C)(CCC=C(C)C)OC(C)=O (stereo not drawn),inactive,
CN(CCO)S(=O)(=O)C(F)(F)C(F)(F)C(F)(F)C(F)(F)C(F)(F)C(F)(F)C(F)(F)C(F)(F)F,,1.82 µM (active) and 2.36 µM (active)
C=COC(=O)C(C)(C)CCCCCC,,34.2 µM (active)
COCN(COC)c1nc(N(COC)COC)nc(N(COC)COC)n1,inactive,
C=CC(=O)OCCC(F)(F)C(F)(F)C(F)(F)C(F)(F)C(F)(F)C(F)(F)C(F)(F)C(F)(F)F,inactive,
C[C@]12CC[C@@H]3c4ccc(O)cc4CC[C@H]3[C@@H]1C[C@@H](O)[C@@H]2O,inactive,

# Reference: PubChem BioAssay (EPA / NIEHS)
